Measured values as given in PubChem BioAssay (NCI).
This is part of a sample that, as a whole, favours compounds with a hit. Of some 83,000 tested, about 20% had one in any assay.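 Cells were grown in 96-well plates and exposed to the test compound at a single concentration for 48 hours; results are reported as percent growth, with values below 10 considered active.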 Values without a mark were called inactive. The source made the active and inactive calls.

Experiments:
Assay in all cases: NCI-60 one-dose screen, 48 h (100 = growth as untreated, 0 = no growth, -100 = all killed)
Conditions in all cases: 10 µM unless noted
[1] = test system: SR leukemia
[2] = test system: RPMI-8226 leukemia
[3] = test system: OVCAR-8 ovarian
[4] = test system: OVCAR-5 ovarian
[5] = test system: OVCAR-4 ovarian
[6] = test system: SK-OV-3 ovarian
[7] = test system: IGROV1 ovarian
[8] = test system: OVCAR-3 ovarian
[9] = test system: HS 578T breast
[10] = test system: NCI/ADR-RES ovarian

SMILES | growth [1] | growth [2] | growth [3] | growth [4] | growth [5] | growth [6] | growth [7] | growth [8] | growth [9] | growth [10]
COC(=O)c1cc(C(=O)C(C)(C)C)n2c3ccccc3c3ccccc3c12 | 69.7% | 70.2% | 98.6% | 98.6% | 85.9% | 109% | 86.2% | 110% | 99.3% | 89.3%
O=C(N/N=C/c1ccoc1)c1[nH]c2ccc(Br)cc2c1-c1ccccc1 | -13.1% (active) | 2.8% (active) | -47.6% (active) | -100% (active) | -86.8% (active) | -83.6% (active) | -87.4% (active) | -45.8% (active) | -28% (active) | -72.5% (active)
O=C(Nc1ccc(Cl)c(C(F)(F)F)c1)N1CCN(c2cc(-c3cn(-c4ccccc4)nc3-c3cccc(O)c3)ccn2)CC1 | 10.8% | -13.7% (active) | 8.11% (active) | -35.1% (active) | 13.5% | 24.3% | 10.8% | 13.5% | 7.22% (active) | -23.9% (active)
O=C(NC(=S)N1CCN(c2ncnc3c2cnn3-c2ccccc2)CC1)c1ccc(F)cc1 | 8.59% (active) | 76.3% | 67.8% | 92.8% | 45.8% | 69.1% | 79.4% | 113% | 70.5% | 71.8%
Cc1ccc(C(=O)Nc2cc(-n3ccnc3C)cc(C(F)(F)F)c2)cc1C#Cc1cnc2cccnn12 | -17.9% (active) | -14.8% (active) | 18.5% | 7.14% (active) | 15.6% | -0.287% (active) | 4.66% (active) | 37.8% | -25.9% (active) | 4.26% (active)
CC1=C(C(=O)OCc2ccccc2)C(c2cccc3ccccc23)n2c(nc3ccccc32)N1 (stereo not given) | 19% | 15.3% | 31.2% | 41% | 46.7% | 25.2% | 31.3% | -6.62% (active) | 5.52% (active) | -6.92% (active)
C#CCCCNCCNc1ccnc2cc(Cl)ccc12 | 2.22% (active) | 47.9% | 79.6% | 64.3% | 89.8% | 103% | 84.6% | 85.8% | 91.8% | 68.8%
CCCCCCCCc1ccc(C(=O)Nc2ccc(C)c(OP(=O)(O)O)c2)cc1 | 81.9% | 50.6% | 100% | 120% | 88.9% | 115% | 110% | 96.2% | 91.6% | 97.5%
COC(=O)c1cccc(Oc2ccc(NC(=O)Nc3cc(C(F)(F)F)ccc3F)cc2)c1 | 26.9% | 62.8% | 40.3% | 87.1% | 55.4% | 87.6% | 56.7% | 78.5% | 4.44% (active) | 73.9%
Cc1nc2sccn2c1-c1nnc(SCc2ccccc2)o1 | 87.5% | 79.1% | 96.5% | 90.2% | 79.8% | 97.9% | 92% | 117% | 107% | 78.1%
Clc1ccc2c(NCCNC34CC5CC(CC(C5)C3)C4)ccnc2c1 | -35.2% (active) | 0.134% (active) | -63.4% (active) | -37.1% (active) | -57.3% (active) | -83.1% (active) | -55.6% (active) | -52.4% (active) | -45.4% (active) | -71.3% (active)
O=C1c2cccc3c(N4CCN(Cc5ccccc5)CC4)ccc(c23)C(=O)N1c1cccc(-c2nn(-c3ccccc3)cc2-c2nc3ccccc3s2)c1 | 87.3% | 103% | 115% | 107% | 105% | 102% | 89.5% | 102% | 106% | 104%
Cn1cc(-c2cc(N)n3nc(-c4c[nH]c5ccc(F)cc45)cc3n2)c2cccnc21 | -11.7% (active) | -30.3% (active) | -59.6% (active) | -81.1% (active) | -30% (active) | -56% (active) | -71.4% (active) | -76.1% (active) | -14.6% (active) | -44.7% (active)
